# Assay results published in PubChem BioAssay AID1907 (The Scripps Research Institute Molecular Screening Center, 2009).
# The whole screen tested about 1,900 compounds, of which about 1,200 (63%) were called active. Cut-off read from the data, not from the text of the source: active = inhibition above about 22%; inactive = the rest. So high a share suggests a set chosen from earlier hits. These entries were drawn from the full list.
# Test: rat intestinal IEC-6 viability loss – cell-based, luminescence, cytotoxicity control, confirmation (AID 1907);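 note: 0% = vehicle and 100% = reference cytotoxic drug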
# Settings: IEC-6 rat intestinal epithelial viability, at 5 µM, active compounds read high
row,SMILES,inhibition
1,COc1ccc2c(c1OC)C(=O)OC2Nc1nc(-c2ccccc2)cs1 (configuration not stated),25% (active)
2,CCOC(=O)CSC1=C(C#N)C(c2sccc2C)CC(=O)N1 (configuration not stated),51.2% (active)
3,CSc1nnc2ccc(-c3ccc(C)cc3)nn12,25% (active)
4,CC(=O)NC1=NN(C(C)=O)C(C)(c2ccc(Cl)s2)S1 (configuration not stated),41.6% (active)
5,CCOC(=O)/C=C/C(=O)OCC(=O)NC(c1ccccc1)c1ccccc1,43.9% (active)
6,Nc1c(C(=O)NCc2ccccc2)nnn1Cc1cccc(Cl)c1,22.8% (active)
7,O=C(CN1C(=O)C2C3C=CC(C3)C2C1=O)Nc1nc(-c2ccccn2)cs1 (configuration not stated),19.4% (inactive)
8,CNC[C@H](CC1CCCCC1)NC[C@H](NCCC1CCCC1)[C@H](C)O,56.1% (active)
9,COc1cccc(C(=O)Nc2ccc(N3CCN(C(=O)c4ccco4)CC3)cc2)c1,23.9% (active)
10,Cc1ccc(Nc2nc(N3CCOCC3)nc(N3CCOCC3)n2)cc1Cl,63.1% (active)
11,CCCOc1ccccc1C1CC(=O)Nc2cc3c(cc21)OCO3 (configuration not stated),56.8% (active)
12,CCOc1ncccc1C(=O)NCCc1ccc(OC)cc1,12.2% (inactive)
13,CCOc1cc(C(=O)N2CCc3cc(OC)c(OC)cc3C2)ccc1OC(F)F,60.2% (active)
14,Cc1cccc(-n2ncc(Cl)c(Cl)c2=O)c1,27.2% (active)
15,CCN(CC)c1ccc(NC(=O)c2ccc(Cl)nc2)cc1,38% (active)
16,Cc1cccc(NC(=O)c2ccc([N+](=O)[O-])o2)c1,20% (inactive)
17,Cc1cccc(NC(=O)c2nc(S(=O)(=O)Cc3ccccc3)ncc2Cl)c1,12.9% (inactive)
18,CC[n+]1cc(C)ccc1/C=C/c1ccc(N(C)C)cc1,19.6% (inactive)
19,CCOc1c(Nc2cccc(Cl)c2)c(=O)c1=O,-1.97% (inactive)
20,CCOc1cc(/C=C/c2nc3ccccc3c(=O)[nH]2)cc(Br)c1OC,50.8% (active)
21,C/C(=N\NC(=O)c1ccoc1C)c1ccccc1O,31.9% (active)

row,SMILES,inhibition
1,COc1ccc(Nc2cc(C)nc(-n3nc(C)cc3C)n2)cc1,54.9% (active)
2,O=[N+]([O-])c1ccccc1S(=O)(=O)Nc1cccc2cccnc12,48.3% (active)
3,CCOc1cccc(-n2nnnc2-c2ccc(OC)cc2)c1,39.2% (active)
4,CCCCNc1nc2c(c(=O)n(C)c(=O)n2C)n1Cc1cccc(OC)c1,19.3% (inactive)
5,Cc1cc(C)n2nc(CNS(=O)(=O)c3c(F)c(F)c(F)c(F)c3F)nc2n1,13% (inactive)
6,CCOc1ccccc1N1CCN(C(=O)c2ccc3[nH]c(C)c(C)c3c2)CC1,29% (active)
7,COc1ccc(Nc2cc(=O)oc3ccccc23)cc1,49.1% (active)
8,O=C(Nn1cc(C(=O)N2CCN(c3ccccc3F)CC2)c2ccccc2c1=O)c1cnccn1,-3.18% (inactive)
9,O=C(NC(Nc1nc2ccc([N+](=O)[O-])cc2s1)(C(F)(F)F)C(F)(F)F)c1ccccc1,97.9% (active)
10,COc1ccccc1N(CC(=O)N/N=C(\C)c1ccccc1O)S(=O)(=O)c1ccc(C)cc1,10.4% (inactive)
11,Cc1nn2c(NCCN(C)C)c3c(nc2c1-c1ccccc1)CCC3,-0.91% (inactive)
12,COc1ccccc1N1CCN(C(=O)c2cc(=O)c3cc(C)cc(C)c3o2)CC1,60% (active)
13,Oc1cccc(/C=N/Nc2ccc(Cl)nn2)c1O,2.22% (inactive)
14,CC(C)OC(=O)CN1C(=O)C(=O)c2ccccc21,9.06% (inactive)
15,Cn1cccc1/C=N/NC(=O)CNc1cccc2ccccc12,36.1% (active)
16,CCCC1=Nc2cc(C(=O)NCc3ccco3)ccc2Sc2ccccc21,58.2% (active)
17,COc1ccc(C)cc1Nc1nc(C)nc2c1oc1ccccc12,22.4% (active)
18,CC(C)c1cc(C(=O)N/N=C/C(Br)=C/c2ccccc2)n[nH]1,42.1% (active)
19,CCOC(=O)C1=C(N)N2C(=O)C(C)SC2=C(C(=O)OCC)C1c1cc(OC)c(OC)c(OC)c1 (configuration not stated),-3.21% (inactive)
20,CC(C)(C)Nc1nc(-c2ccccn2)nc2ccccc12,-6.6% (inactive)
21,CC1CCCCN1S(=O)(=O)c1ccc(C(=O)Nc2nnc(-c3cccs3)o2)cc1 (configuration not stated),18.5% (inactive)

row,SMILES,inhibition
1,Cn1nccc1C(=O)NC1CCCc2c1cnn2-c1ccc(F)cc1F (configuration not stated),23.2% (active)
2,Cc1cc(C(=O)OCC(=O)NCc2ccco2)c(C)n1-c1ccccc1,55.2% (active)
3,COc1cccc2sc(N(CCCN(C)C)C(=O)CCS(=O)(=O)c3ccccc3)nc12,7.79% (inactive)
4,Cc1cccc(NS(=O)(=O)c2ccc(-c3cnc(C4CC4)o3)cc2)c1,53% (active)
5,CCCCCCCCn1c2c(c(=N)c3c1CCC3)CCCC2,49.4% (active)
6,COc1cc(NS(=O)(=O)c2ccc3ccccc3c2)c2ncccc2c1,63.1% (active)
7,COc1ccc(NC(=O)/C(Cl)=C(/Cl)S(=O)Cc2ccc(C)cc2)cn1 (configuration not stated),89% (active)
8,O=C(NCCOc1cccnc1)c1ccc(OC2CCN(Cc3ccccn3)CC2)cc1,99.6% (active)
9,Cc1onc(NC(=O)c2ccc([N+](=O)[O-])o2)c1Br,-1.42% (inactive)
10,Cc1ccc(/C=N/NC(=O)COc2ccccc2-c2ccccc2)cc1,72.2% (active)
11,CCCOn1c(-n2nc(C)cc2C)nc2ccccc2c1=O,-7.58% (inactive)
12,CCOc1ccccc1NC(=O)Cn1nnc(C(=O)NCc2cccs2)c1N,56.9% (active)
13,O=S(=O)(c1ccc(Br)cc1)N1CCC(c2nc3ccccc3[nH]2)CC1,27.5% (active)
14,COc1ccccc1NC(=O)c1ccc(C)s1,5.92% (inactive)
15,CSc1nnc(NC(=O)c2nc(S(=O)(=O)Cc3ccc(C)cc3)ncc2Cl)s1,14.9% (inactive)
16,O=C1C(=O)N(CC2COc3ccccc3O2)c2ccccc21 (configuration not stated),-2.39% (inactive)
17,Cc1ccc(-n2c(SCC(=O)Nc3ncc(Cl)cc3Cl)nc3ccccc32)cc1,44.1% (active)
18,C=CCC1(CC=C)CCCN1C(=O)c1cc(COc2ccc(-n3cncn3)cc2)on1,8.6% (inactive)
19,Cc1cccc(/C=N/NC(=O)CNc2cccc3ccccc23)n1,26.7% (active)
20,CCN1/C(=C/c2ccc3ccc(C)cc3[n+]2CC)Sc2ccccc21,39.8% (active)
